Compound activity from PubChem.
The list is not random: actives were taken first. Their share in the collection is about 2.4%.
DTT redox prof: compounds producing H2O2 with reducing agent – biochemical, NIH compound library profiling, artefact control for MLSCN library redox annotation, primary screen. DTT-dependent redox cycling H2O2, phenol red/HRP absorbance; 100% = 100 µM peroxide control, 0% = buffer. activation, % at 10 µM. 200,000 tested, 0.03% active. AID 878;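 active means activation of at least 50% relative to the plate's high and low controls in the primary single-dose screen; inactive means activation below 50%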;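 further: compound incubated with DTT at 0.8 mM final as the reducing agent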
L929 necroptosis: blocks zVAD induced death of L929 cells. L929 zVAD necroptosis rescue, ATP luminescence, 24 h; with zVAD 60 µM. viability rescue, % at 10 µM. 220,000 tested, 0.38% active. AID 1377;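 active means activation, scaled between plate controls, above about 75%, limit read from the data; inactive means activation under that limit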
TNF necrop inh: inhibitors of TNF-alpha induced necroptosis in Jurkat FADD-/- cells; Jurkat FADD-/- TNF necroptosis rescue, ATP luminescence, 24 h; 0 = TNF only, 100 = no-TNF cells; activation (protection from cell death), % at 10 µM; 220,000 tested, 0.068% active; AID 463075;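 active means activation, meaning protection from cell death, of at least 50% relative to plate controls; inactive means activation below 50%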;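 further: necroptosis triggered by 40 ng/mL TNF-alpha added together with compound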
PERK inhibitor: blocks human PERK kinase. Q9NZJ5. CHO PERK-DD fusion, SEAP luminescence translation reporter. inhibition, % at 5.6 µM. 220,000 tested, 0.17% active. AID 1416;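 active means inhibition above the mean inhibition of all tested compounds plus 3 SD, set separately per screening campaign, cut at about 2.9% in these data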;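 further: PERK kinase domain activated by AP20187 dimerizer at 100 nM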
PKD1 kinase inh: blocks activity of human protein kinase D1 | Q15139 | PKD1 kinase fluorescence polarization assay | inhibition, % (test concentration not listed) | 200,000 tested, 0.056% active | AID 797; in the data active means inhibition above about 50%
WT yeast gro inh: growth inhibition of WT yeast, mitochondrial fusion screen; 190,000 tested, 2.1% active; inhibition, % at 10 µM; mitochondrial fusion phenotypic screen, WT strain; in the data active means inhibition above about 58%; tested in S. cerevisiae
Each line names hits and unclear results; the compound was inactive in the other large screens.

O=C(NNc1ccc(C2CCCCC2)cc1)C(O)(c1ccccc1)c1cccs1 (stereo not drawn)	WT yeast gro inh 89
O=C(CN1CCN(c2ncc(C(F)(F)F)cc2Cl)CC1)N1CCN(c2ncc(C(F)(F)F)cc2Cl)CC1	WT yeast gro inh 73
O=C(/C=C/Nc1ccc(Cc2ccc(N/C=C/C(=O)C(F)(F)F)cc2)cc1)C(F)(F)F	none
O=C(c1cc(-c2ccccc2)nc2ccccc12)N1CCCc2ccccc21	WT yeast gro inh 63
Cc1ccc(NC(=O)C2COc3ccccc3O2)nc1 (stereo not drawn)	TNF necrop inh 89
CC(C)C1OC(c2cccc(NC(=O)c3cccs3)c2)OCC1(C)C (stereo not drawn)	WT yeast gro inh 69
O=C(c1cc(-c2ccc(F)cc2)on1)N1CCCc2ccccc21	none
COCCNC(=O)Cn1cc(/C=N/NC(=O)c2ccc(Oc3ccc(O)cc3)cc2)c2ccccc21	none
O=S(=O)(c1ccccc1)c1cnc(-c2cccnc2)nc1-c1ccc(Cl)cc1Cl	WT yeast gro inh 67
O=C(NC1=NCCS1)c1cc(-c2cccs2)nc2ccccc12	none (no result: DTT redox prof, PKD1 kinase inh, WT yeast gro inh)
O=C(CSCc1ccc([N+](=O)[O-])cc1)NC1CCCCCC1	TNF necrop inh 63
CCCC(=O)Nc1ccc(Cl)c(NC(=S)NC(=O)c2ccco2)c1	none
COc1ccc(-c2ccnc3nc(Sc4ncc(C(F)(F)F)cc4Cl)nn23)cc1	none
CC(C)=CCc1c(O)c(CC=C(C)C)c2c(c1O)C(=O)CC(c1ccc(O)cc1)O2 (stereo not drawn)	WT yeast gro inh 91
COc1ccc(/C=C2\CCc3ccccc3C2=O)cc1Cn1nc(C)cc1C	WT yeast gro inh 80
Cc1ccc(-c2cc(=O)c3cc(Cl)ccc3[nH]2)cc1	none
Cc1cccc(C(=O)NC(C(=O)Nc2nc(-c3ccccn3)cs2)C(C)C)c1 (stereo not drawn)	WT yeast gro inh 72
Cc1cc(C(=O)NNC(=O)NC(C)C)no1	none (no result: DTT redox prof, PKD1 kinase inh, WT yeast gro inh)
O=C(Nc1ccc(Cl)c(Cl)c1)Nc1nccs1	none (no result: DTT redox prof, PKD1 kinase inh, WT yeast gro inh)
O=C(Cn1nnc(-c2ccc(Cl)cc2)n1)NCc1ccco1	none
O=C(CCC(=O)c1ccc(Br)cc1)Nc1cccc(C(F)(F)F)c1	L929 necroptosis 91
Clc1ccc(Cn2c(-c3cccnc3Cl)nc3ccccc32)cc1	none
C=CCNc1oc(Cc2cccc3ccccc23)nc1C#N	none
COc1ccc(Nc2nnc(C)c(=O)[nH]2)c(OC)c1	PERK inhibitor 4.2 (no result: DTT redox prof, PKD1 kinase inh, WT yeast gro inh)
O=C1Nc2ccccc2N(O)N1c1cc(-c2cccc(Cl)c2)no1	none
O=C(C(=O)N1CCCc2ccccc21)N1CCCc2ccccc21	none
O=C(N/N=C/C1C(c2ccccc2)C1(Cl)Cl)c1cccc(Cl)c1 (stereo not drawn)	none
O=C1c2ccccc2-c2onc3ccc(NCCCn4ccnc4)c1c23	PKD1 kinase inh 94
O=C(C1=C[C@H](c2csc3ccccc23)C[C@H](OCc2ccc(CO)cc2)O1)N1CCN(Cc2ccc3c(c2)OCO3)CC1	WT yeast gro inh 98
COc1ccc(-c2nc3c(-c4ccccc4)cnn3cc2C)cc1F	TNF necrop inh 51
O=C(COc1ccc(-c2ccccc2)cc1)NNC(=O)NC1CCCCC1	none
COc1ccccc1NC(=S)NCCc1ccccc1	none
Cc1nc2ccc(C(=O)NCc3ccc4c(c3)OCO4)cc2s1	WT yeast gro inh 64
O=C(c1ccc(C(=O)N2CCCc3ccccc32)s1)N1CCCc2ccccc21	WT yeast gro inh 97
O=C(Nc1nccs1)c1ccc(Cl)s1	L929 necroptosis 96
O=C(Nc1nccs1)c1cc2c(s1)CCCCC2	TNF necrop inh 52
O=C1OCC/C1=C\OCCCO/C=C1\CCOC1=O	none (no result: DTT redox prof, PKD1 kinase inh, WT yeast gro inh)
Nc1cc(C(=O)O)c(Oc2ccc(Cl)cc2Cl)cc1C(=O)O	none (no result: L929 necroptosis)
CCN1/C(=C/c2cc[n+](CCCS(=O)(=O)[O-])c3ccccc23)Sc2ccccc21	none
CN(CCCC(=O)NCc1ccco1)S(=O)(=O)c1ccccc1	WT yeast gro inh 60
COc1ccccc1NC(=S)NCCSc1ccc(C)cc1	WT yeast gro inh 71
COc1ccc(-c2nnc3n(CCc4ccccc4)c(=O)c4ccccc4n23)c(OC)c1	WT yeast gro inh 98
O=C1C(Cc2ccc(O)cc2)NC(=S)N1c1ccccc1 (stereo not drawn)	PERK inhibitor 3.0
Cc1ccc(CNC(=O)c2ccc(Cn3nc(C)c(Cl)c3C)o2)cc1	WT yeast gro inh 100
CCc1c(C)c(C#N)c2[nH]c3ccccc3n2c1=S	none (no result: DTT redox prof, PKD1 kinase inh, WT yeast gro inh)
CCOC(=O)C1=C(C)n2c(s/c(=C/c3cccc([N+](=O)[O-])c3)c2=O)=NC1c1ccc(O)c(OC)c1 (stereo not drawn)	WT yeast gro inh 70
Oc1ccc(Cl)cc1-c1cc(-c2cccc(Br)c2)n[nH]1	WT yeast gro inh 82
O=C(COc1nc2ccccc2nc1N1CCOCC1)Nc1cccc(S(=O)(=O)N2CCCCC2)c1	none
CCCC(C)c1nnc(NC(=O)C(=O)OCC)s1 (stereo not drawn)	PERK inhibitor 3.0
Cc1ccc(-c2nc(CSc3nc4ccccc4c(=O)n3CCO)cs2)cc1	WT yeast gro inh 60
O=C(NCc1ccco1)c1cccnc1-c1nc2ccccc2s1	WT yeast gro inh 64
Cc1ccc(OCCCN2CCCC2)c(C)c1	none
Cc1ccc(COn2c(-c3ccc(Cl)cc3Cl)nc3ncccc32)cc1	WT yeast gro inh 71
CC1CC(C)(C)NC(=S)N1CCC(=O)N1CCc2ccccc21 (stereo not drawn)	none
O=C(N/N=C/c1ccc[nH]1)c1cc(-c2ccc(Cl)cc2)nc2ccccc12	WT yeast gro inh 69
CCOC(=O)C1CCN(S(=O)(=O)c2c(C)n[nH]c2C)CC1	WT yeast gro inh 67
Nc1ccc(Sc2cnn(-c3ccccc3)c(=O)c2Cl)cc1	none
CC(C)(C)NS(=O)(=O)c1ccc(Oc2ncc(C(F)(F)F)cc2Cl)cc1	none
CC(=O)Nc1ccc(CN2CCCC(C(=O)c3ccc(C(F)(F)F)cc3)C2)cc1 (stereo not drawn)	none
O=C(OCCN1CCN(c2ncc(C(F)(F)F)cc2Cl)CC1)c1ccc(F)cc1	none
CCOC(=O)c1c(C)noc1-c1ccc(Br)o1	PERK inhibitor 4.6 (no result: DTT redox prof, PKD1 kinase inh, WT yeast gro inh)
